Experimental data as given in article PMC11062922 (Nature Chemical Biology, 2023).
Like-named read-outs stand apart in the source and are kept apart here.

Key:
Parameters in all cases: species or system human, MV4-11 + K-562 + COLO205 + SK-N-BE2 + OVCAR-8
BUB1 = settings: read-out: apparent Kd, compound concentrations: 100 nM and 1000 nM (sheet 'Samples'), n = 1
CIT = settings: read-out: apparent Kd; compound concentrations: 100 nM and 1000 nM (sheet 'Samples'), CATDS: 0.144210490801775; n = 1
CSNK1D = settings: read-out: apparent Kd; compound concentrations: 100 nM and 1000 nM (sheet 'Samples'), CATDS: 0.10890792541592099; n = 1
GAK = settings: read-out: apparent Kd, compound concentrations: 100 nM and 1000 nM (sheet 'Samples'), n = 1
MAPK10 = settings: read-out: apparent Kd; compound concentrations: 100 nM and 1000 nM (sheet 'Samples'), CATDS: 0.135593379838652; n = 1
MAPK14 = settings: read-out: apparent Kd, compound concentrations: 100 nM and 1000 nM (sheet 'Samples'), n = 1
MAPK9 = settings: read-out: apparent Kd; compound concentrations: 100 nM and 1000 nM (sheet 'Samples'), CATDS: 0.122740421728674; n = 1
MAPKAPK2 = settings: read-out: apparent Kd, compound concentrations: 100 nM and 1000 nM (sheet 'Samples'), n = 1
CAMK2B = settings: read-out: apparent Kd; compound concentrations: 100 nM and 1000 nM (sheet 'Samples'), CATDS: 0.32138183230231099; n = 1
FN3K = settings: read-out: apparent Kd; compound concentrations: 100 nM and 1000 nM (sheet 'Samples'), CATDS: 0.15794853926882399; n = 1
ICK = settings: read-out: apparent Kd; compound concentrations: 100 nM and 1000 nM (sheet 'Samples'), CATDS: 0.184620648021635; n = 1
MAPK11 = settings: read-out: apparent Kd; compound concentrations: 100 nM and 1000 nM (sheet 'Samples'), CATDS: 0.164145076514569; n = 1
PIK3CD = settings: read-out: apparent Kd, n = 1
BMPR2 = settings: read-out: apparent Kd; compound concentrations: 100 nM and 1000 nM (sheet 'Samples'), CATDS: 6.92108143191002E-2; n = 1
CDC7 = settings: read-out: apparent Kd; compound concentrations: 100 nM and 1000 nM (sheet 'Samples'), CATDS: 7.2811960251287902E-2; n = 1
CLK1 = settings: read-out: apparent Kd; compound concentrations: 100 nM and 1000 nM (sheet 'Samples'), CATDS: 6.6251473023667004E-2; n = 1
CLK4 = settings: read-out: apparent Kd; compound concentrations: 100 nM and 1000 nM (sheet 'Samples'), CATDS: 8.9206642022587504E-2; n = 1
CSNK2A1;CSNK2A3 = settings: read-out: apparent Kd; compound concentrations: 100 nM and 1000 nM (sheet 'Samples'), CATDS: 8.9230390485803696E-2; n = 1
CSNK2A2 = settings: read-out: apparent Kd; compound concentrations: 100 nM and 1000 nM (sheet 'Samples'), CATDS: 7.4198005881570203E-2; n = 1
JAK1 = settings: read-out: apparent Kd; compound concentrations: 100 nM and 1000 nM (sheet 'Samples'), CATDS: 8.5496102279709801E-2; n = 1
PI4KB = settings: read-out: apparent Kd; compound concentrations: 100 nM and 1000 nM (sheet 'Samples'), CATDS: 0.18235028668709399; n = 1
PIK3C2B = settings: read-out: apparent Kd; compound concentrations: 100 nM and 1000 nM (sheet 'Samples'), CATDS: 7.7184460843741698E-2; n = 1
RIOK2 = settings: read-out: apparent Kd; compound concentrations: 100 nM and 1000 nM (sheet 'Samples'), CATDS: 5.9872886906535798E-2; n = 1
TNIK = settings: read-out: apparent Kd; compound concentrations: 100 nM and 1000 nM (sheet 'Samples'), CATDS: 7.3078421719639103E-2; n = 1
AURKA = settings: read-out: apparent Kd, n = 1
AURKB = settings: read-out: apparent Kd, n = 1
CDC42 = settings: read-out: apparent Kd; compound concentrations: 100 nM and 1000 nM (sheet 'Samples'), CATDS: 0.132933221213999; n = 1
GSK3A = settings: read-out: apparent Kd; compound concentrations: 100 nM and 1000 nM (sheet 'Samples'), CATDS: 0.398799931633807; n = 1
GSK3B = settings: read-out: apparent Kd; compound concentrations: 100 nM and 1000 nM (sheet 'Samples'), CATDS: 0.29957385679939402; n = 1
BMP2K = settings: read-out: apparent Kd; compound concentrations:100 nM and 1000 nM (sheet 'Samples'); n = 1
MAP3K1 = settings: read-out: apparent Kd; compound concentrations:100 nM and 1000 nM (sheet 'Samples'); n = 1
MAP4K5 = settings: read-out: apparent Kd; compound concentrations:100 nM and 1000 nM (sheet 'Samples'); n = 1
MAPK6 = settings: read-out: apparent Kd; compound concentrations:100 nM and 1000 nM (sheet 'Samples'); n = 1
DDR1 = settings: read-out: apparent Kd; compound concentrations:100 nM and 1000 nM (sheet 'Samples'); n = 1
DDR2 = settings: read-out: apparent Kd; compound concentrations:100 nM and 1000 nM (sheet 'Samples'); n = 1
FLT3 = settings: read-out: apparent Kd, n = 1
FLT4 = settings: read-out: apparent Kd, n = 1
MET = settings: read-out: apparent Kd, n = 1
PLK4 = settings: read-out: apparent Kd, n = 1
RET = settings: read-out: apparent Kd; compound concentrations:100 nM and 1000 nM (sheet 'Samples'); n = 1
TGFBR2 = settings: read-out: apparent Kd; compound concentrations:100 nM and 1000 nM (sheet 'Samples'); n = 1
TNK1 = settings: read-out: apparent Kd, n = 1
EPHB6 = settings: read-out: apparent Kd; compound concentrations: 100 nM and 1000 nM (sheet 'Samples'), CATDS: 7.4696774901665194E-2; n = 1
FER = settings: read-out: apparent Kd; compound concentrations: 100 nM and 1000 nM (sheet 'Samples'), CATDS: 5.6438447882713398E-2; n = 1
FES = settings: read-out: apparent Kd; compound concentrations: 100 nM and 1000 nM (sheet 'Samples'), CATDS: 5.2113476135959902E-2; n = 1
IRAK3 = settings: read-out: apparent Kd; compound concentrations: 100 nM and 1000 nM (sheet 'Samples'), CATDS: 5.7923631136655801E-2; n = 1
MST1R = settings: read-out: apparent Kd; compound concentrations: 100 nM and 1000 nM (sheet 'Samples'), CATDS: 5.5385881905980802E-2; n = 1
PDGFRB = settings: read-out: apparent Kd; compound concentrations: 100 nM and 1000 nM (sheet 'Samples'), CATDS: 5.6967263110053901E-2; n = 1
[1] = compound concentrations:100 nM and 1000 nM (sheet 'Samples')

Fc1ccc(-c2nn3c(OCC(F)(F)F)cccc3c2-c2ccncc2)cc1 [GW514784X] showed a potency estimated from few doses (BUB1; CATDS: 0.17934012366879401) of 448 nM, a potency estimated from few doses (CIT) of 646 nM and a potency estimated from few doses (CSNK1D) of 1160 nM. It also gave a potency estimated from few doses (GAK; CATDS: 0.122345585139645) of 890 nM, a potency estimated from few doses (MAPK10) of 725 nM and a potency estimated from few doses (MAPK14; CATDS: 0.115463865520786) of 1010 nM. For the same molecule, the potency estimated from few doses (MAPK9) was 884 nM and the potency estimated from few doses (MAPKAPK2; CATDS: 0.10049167184689101) was 1420 nM.

With CSc1ccc(-c2nc3n(c2-c2ccncc2)CCC3)cc1 [SKF-105561] the potency estimated from few doses (BUB1; CATDS: 0.15968057437579899) was 2300 nM, the potency estimated from few doses (CAMK2B) was 557 nM and the potency estimated from few doses (FN3K) was 2370 nM. It also gave a potency estimated from few doses (ICK) of 1580 nM and a potency estimated from few doses (MAPKAPK2; CATDS: 0.25784854376508698) of 803 nM.

For Cc1cc(N2CCC(NS(=O)(=O)c3ccc(F)cc3)CC2)nc(Nc2cccc(C#N)c2)n1.O=C(O)C(F)(F)F [GSK1653537A], the potency estimated from few doses (BUB1; CATDS: 0.134254488051117) was 1700 nM, the potency estimated from few doses (MAPK11) was 822 nM and the potency estimated from few doses (MAPK14; CATDS: 0.28659928881312002) was 232 nM. For the same molecule, the potency estimated from few doses (MAPKAPK2; CATDS: 0.18697262000238801) was 573 nM and the potency estimated from few doses (PIK3CD; compound concentrations: 100 nM and 1000 nM (sheet 'Samples'), CATDS: 0.38142915880681) was 144 nM.

Work on COC(=O)c1ccc2c(c1)C(=Cc1cc(Br)c(O)c(Br)c1)C(=O)N2 [GW405841X] yielded a potency estimated from few doses (BMPR2) of 1220 nM, a potency estimated from few doses (CDC7) of 1070 nM and a potency estimated from few doses (CLK1) of 1380 nM. It also gave a potency estimated from few doses (CLK4) of 668 nM, a potency estimated from few doses (CSNK2A1;CSNK2A3) of 667 nM and a potency estimated from few doses (CSNK2A2) of 1020 nM. For the same molecule, the potency estimated from few doses (GAK; CATDS: 0.232195819387676) was 138 nM, the potency estimated from few doses (JAK1) was 731 nM and the potency estimated from few doses (PI4KB) was 194 nM. It also gave a potency estimated from few doses (PIK3C2B) of 924 nM, a potency estimated from few doses (RIOK2) of 1910 nM and a potency estimated from few doses (TNIK) of 1060 nM.

With Cc1[nH]nc2c1N=C(c1ccccc1F)c1cc(C#N)ccc1N2 [RO0275062-000] the potency estimated from few doses (AURKA; compound concentrations: 100 nM and 1000 nM (sheet 'Samples'), CATDS: 0.171682106860061) was 496 nM, the potency estimated from few doses (AURKB; compound concentrations: 100 nM and 1000 nM (sheet 'Samples'), CATDS: 0.172202722003443) was 492 nM and the potency estimated from few doses (CDC42) was 1240 nM. It also gave a potency estimated from few doses (GSK3A) of 88.7 nM and a potency estimated from few doses (GSK3B) of 143 nM.

C[C@@H](Oc1cc(-n2cnc3ccc(OCC4CCN(C)CC4)cc32)sc1C(N)=O)c1ccccc1Cl [GSK571989A] was tested, and the potency estimated from few doses (BMP2K) was 1870 nM, the potency estimated from few doses (MAP3K1) was 1600 nM and the potency estimated from few doses (MAP4K5) was 1670 nM. For the same molecule, the potency estimated from few doses (MAPK6) was 1540 nM and the potency estimated from few doses (PIK3CD; [1]) was 185 nM.

Molecule CN1CCN(C(=O)c2ccc(NC(=O)Nc3ccc(N(C)c4ccnc(Nc5ccc(CS(C)(=O)=O)cc5)n4)cc3)cc2)CC1.Cl [GW830263A] has a potency estimated from few doses (AURKA; [1]) of 303 nM, a potency estimated from few doses (AURKB; [1]) of 247 nM and a potency estimated from few doses (DDR1) of 816 nM. It also gave a potency estimated from few doses (DDR2) of 1150 nM, a potency estimated from few doses (FLT3; [1]) of 108 nM and a potency estimated from few doses (FLT4; [1]) of 566 nM. It also gave a potency estimated from few doses (MET; [1]) of 2330 nM, a potency estimated from few doses (PLK4; [1]) of 873 nM and a potency estimated from few doses (RET) of 708 nM. The potency estimated from few doses (TGFBR2) was 2130 nM and the potency estimated from few doses (TNK1; [1]) was 357 nM.

CN(c1ccc(NC(=O)Nc2c(Cl)cccc2Cl)cc1)c1ccnc(Nc2cccc(CS(C)(=O)=O)c2)n1 [GW809897X] showed a potency estimated from few doses (AURKA; compound concentrations: 100 nM and 1000 nM (sheet 'Samples'), CATDS: 7.2956934491261893E-2) of 449 nM, a potency estimated from few doses (AURKB; compound concentrations: 100 nM and 1000 nM (sheet 'Samples'), CATDS: 8.8518013228777503E-2) of 271 nM and a potency estimated from few doses (EPHB6) of 421 nM. For the same molecule, the potency estimated from few doses (FER) was 1010 nM, the potency estimated from few doses (FES) was 1400 nM and the potency estimated from few doses (FLT3; compound concentrations: 100 nM and 1000 nM (sheet 'Samples'), CATDS: 0.75020516601315201) was 3.04 nM. The potency estimated from few doses (FLT4; compound concentrations: 100 nM and 1000 nM (sheet 'Samples'), CATDS: 0.232544079130999) was 31.6 nM, the potency estimated from few doses (IRAK3) was 921 nM and the potency estimated from few doses (MET; compound concentrations: 100 nM and 1000 nM (sheet 'Samples'), CATDS: 6.0904662121703403E-2) was 774 nM. For the same molecule, the potency estimated from few doses (MST1R) was 1090 nM, the potency estimated from few doses (PDGFRB) was 979 nM and the potency estimated from few doses (PLK4; compound concentrations: 100 nM and 1000 nM (sheet 'Samples'), CATDS: 9.5800604648041798E-2) was 224 nM. It also gave a potency estimated from few doses (TNK1; compound concentrations: 100 nM and 1000 nM (sheet 'Samples'), CATDS: 0.119940011708452) of 134 nM.
